Screens: PubChem, Broad Institute
The list is not random: actives were taken first. Their share in the collection is about 2.1%.
MLL AF4-AF9 inh – inhibitors of human MLL-AF4/AF9 interaction; inhibition, % at 10 µM; AlphaScreen, biotin-AF4 peptide binding to FLAG-AF9; 350,000 compounds, 0.47% hits;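 active = every replicate reaching a set inhibition limit, whatever the replicate mean, cut at about 25% in these data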;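 also: 0% = plate neutral control median and 100% = total signal loss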
Target sequence (P42568 whole entry, looked up): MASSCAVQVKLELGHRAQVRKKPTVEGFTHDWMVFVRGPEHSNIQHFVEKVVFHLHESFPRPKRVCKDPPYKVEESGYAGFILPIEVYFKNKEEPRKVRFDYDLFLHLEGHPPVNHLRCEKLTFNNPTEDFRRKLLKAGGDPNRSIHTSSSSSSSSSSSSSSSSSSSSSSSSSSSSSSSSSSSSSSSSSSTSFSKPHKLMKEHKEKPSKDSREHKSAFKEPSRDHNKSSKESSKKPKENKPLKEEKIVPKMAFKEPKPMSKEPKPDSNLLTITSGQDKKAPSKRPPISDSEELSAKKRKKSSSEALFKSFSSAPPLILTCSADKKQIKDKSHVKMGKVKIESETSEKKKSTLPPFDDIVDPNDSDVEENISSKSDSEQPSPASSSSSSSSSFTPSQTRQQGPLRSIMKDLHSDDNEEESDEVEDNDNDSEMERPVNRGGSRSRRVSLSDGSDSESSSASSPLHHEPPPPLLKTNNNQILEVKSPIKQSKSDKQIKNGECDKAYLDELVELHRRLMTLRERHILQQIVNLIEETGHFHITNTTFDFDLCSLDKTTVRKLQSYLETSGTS
PGC1a acetyl inh – lowers PGC1a acetylation signal in U2OS cells | AlphaScreen anti-acetyl-lysine; with virally co-expressed GCN5 acetyltransferase | 350,000 compounds, 0.17% hits | AID 651687 | inhibition, % at 15.6 µM;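 active = every replicate shows inhibition of at least 40%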;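 also: 0% = neutral control wells and 100% = positive control wells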
HIV Env fusion – inhibitors of HIV Env-mediated cell fusion; HeLa-JRFL Env/CEM21 cell fusion, luciferase; inhibition, % at 12.3 µM; 360,000 compounds, 1.1% hits;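 active = mean replicate inhibition score of at least 50 and every replicate individually at or above 50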;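 also: 0% = plate neutral controls and 100% = maraviroc near 300 nM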
INS-1E GSIS act – GLuc luminescence reporter in INS-1E cells, primary screen for activators of glucose-dependent secretion of insulin; INS-1E GLuc reporter insulin secretion, 2-3 h; activation, % at 16.6 µM; 370,000 compounds, 0.61% hits;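 active = lowest replicate activation of at least 40%, so every replicate reaches that level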;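 also: 0% = median of neutral control wells and 100% = median of IBMX positive control wells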
NSD2 HMT inh – inhibitors of human histone methyltransferase NSD2; inhibition, % at 12.5 µM; NSD2 peptide methylation, AlphaScreen, 120 min; 310,000 compounds, 0.54% hits; O96028; in the data active = inhibition above about 50%
* hit, by the source's call; . = no result shown; [ ] = remark or other dose.

SMILES	MLL AF4-AF9 inh	PGC1a acetyl inh	HIV Env fusion	INS-1E GSIS act	NSD2 HMT inh
COC(=O)N1[C@H](C)C=C[C@]1(Cc1ccccc1)C(=O)NCCCNc1ncc(C(F)(F)F)cc1Cl	3	-11	103*	.	.
COc1cccc(CN2CC3(C2)CN(C(=O)C2CC2)[C@H](CO)c2c3c3ccc(OC)cc3n2C)c1	27*	-4	.	2	.
Cc1cc(/C=C(\C#N)C(N)=O)c(C)n1-c1ccc(N2CCOCC2)c([N+](=O)[O-])c1	.	3	40	-17	4
CN(C)CCCN(C(=O)c1ccc2c(c1)CCCC2)c1nc2c(F)cccc2s1	32*	.	-3	0	8
Cc1nnc(NC(=O)CSc2ncc(-c3ccccc3)[nH]2)s1	-3	88*	-1	-4	1
CCc1c(C)sc(NC(=O)c2cc(-c3ccc(OC)c(OC)c3)on2)c1C#N	.	6	-156	80*	-5
Cc1ccccc1CS(=O)(=O)CCC(=O)NCCN1CCN(c2cccc(Cl)c2)CC1	.	.	41	-16	0
Cc1ccc(NC(=S)NNC(=O)c2cnccn2)cc1	.	.	.	.	7
NC(=O)CSc1nc2ccccc2c(=O)n1Cc1ccco1	.	1	.	.	0
Cc1ccc(C(=O)OCC(=O)NCCC2=CCCCC2)cc1N	-1	2	-5	-10	0
COc1ccc(CN(C)C(=O)COc2cccc(-n3cnnn3)c2)cc1OC	-2	3	-1	41*	-1
O=C(c1ccc(Cl)cc1)N1CCN(CCOc2ccccc2)CC1	-2	0	-8	-21	-1
N#C[C@H]1[C@@H](c2ccccc2C2=CCCC2)[C@H](CO)N1S(=O)(=O)c1ccccc1	-2	-6	.	-7	.
CCOC(=O)c1c(CSc2ccccc2)oc2cc(Br)c(O)c(CN(C)C)c12	15	-14	127*	-30	5
C#CCOCCOCCOCCNc1nc(N2CCN(C(=O)[C@H](CCCCN)n3cc([C@@H](N)C(C)CC)nn3)CC2)nc(N2CCN(C(=O)[C@H](CCCCN)n3cc([C@@H](N)C(C)CC)nn3)CC2)n1 (stereo not given in full)	.	.	.	.	24
COC(=O)C1C(=O)OC(C)(C)C1C(C)C(=O)c1ccccc1 (stereo not given)	.	-1	-46	.	-1
CSCC[C@H](NC(=O)CC(C)(C)C)c1nc2ccccc2[nH]1	.	-24	-11	.	-1
O=C(CCN1CCN(Cc2ccccc2)CC1)Nc1ccc(OCc2ccccc2)cc1	.	-4	59*	.	1
COc1cc(OC)c(OC)cc1CCC(C)NC(=O)Cc1ccccc1 (stereo not given)	1	-16	12	44*	1
CCOC(=O)N1CCN(C2=C(NS(=O)(=O)c3ccccc3)C(=O)c3ccccc3C2=O)CC1	26*	0	9	.	41
CCCNC(=O)c1ccccc1NC(=O)COc1ccc(OC)cc1	.	-4	-27	57*	-1
Cc1ccc(S(=O)(=O)N(C)C[C@@H]2Oc3ccc(NC(=O)Nc4ccc(C(F)(F)F)cc4)cc3CC(=O)N([C@H](C)CO)C[C@@H]2C)cc1	-5	14	76*[16.7 µM]	-10	.
CC(C)NC(=O)Nc1ccc2c(c1)CC(=O)N([C@@H](C)CO)C[C@H](C)[C@H](CN(C)S(=O)(=O)c1cccs1)O2	-9	4	57*[16.7 µM]	4	.
Cc1cccc(N2CCN(C(=O)c3cccc(S(=O)(=O)N4CCCCC4)c3)CC2)c1C	1	-3	64*	.	-1
Cn1c(=O)[nH]c(=O)c2c1nc(N1CCNCC1)n2Cc1cccc2ccccc12	.	-11	58*	.	-5
SMILES	MLL AF4-AF9 inh	PGC1a acetyl inh	HIV Env fusion	INS-1E GSIS act	NSD2 HMT inh
CO[C@H]1CN(C)C(=O)c2cc(NC(=O)NC3CCCCC3)ccc2OC[C@@H](C)NC[C@H]1C	-1	.	.	24	.
CNC[C@H]1OCCCC[C@H](C)Oc2ccc(NC(=O)CCCN(C)C)cc2C(=O)N([C@@H](C)CO)C[C@@H]1C	-2	-2	10[16.7 µM]	.	.
CC(=O)Nc1cccc(Oc2ncnc3scc(-c4ccc(C)cc4)c23)c1	2	-3	13	-12	-3
O=C(N/N=C/C=C/c1ccc2c(c1)OCO2)c1ccc([N+](=O)[O-])cc1	.	4	-27	74*	.
Cc1cc(C(=O)CSc2nnc3ccccn23)c(C)n1-c1ccccc1	.	.	61*	15	5
CCOc1ccc(C(=O)N/N=C/c2cc(Cl)ccc2[N+](=O)[O-])cc1	.	.	-12	92*	-1
COc1ccc(-c2cc3c(=O)n(CC(=O)NCCCN4CCC(N5CCCCC5)CC4)nc(C)n3n2)cc1	8	-10	13	14	9
Cc1nc(C)n(CC(=O)N2CCCC(C(=O)c3ccc(C(F)(F)F)cc3)C2)n1 (stereo not given)	-3	11	14	-4	.
O=C(O)CC(NCc1ccco1)C(=O)Nc1cccc(O)c1 (stereo not given)	0	5	-5	6	0
